Test results from the supplement of paper PMC10681739.

What was measured:
ETS1 = biological target: T1, ETS1 (UniProt P14921); assay: ETS1 binding intensity (PBM fluorescence), ETS1 alone (arbitrary fluorescence units); higher = stronger binding; settings: ETS1 concentration 1 nM; RUNX1 concentration 0 nM
T1 sequence: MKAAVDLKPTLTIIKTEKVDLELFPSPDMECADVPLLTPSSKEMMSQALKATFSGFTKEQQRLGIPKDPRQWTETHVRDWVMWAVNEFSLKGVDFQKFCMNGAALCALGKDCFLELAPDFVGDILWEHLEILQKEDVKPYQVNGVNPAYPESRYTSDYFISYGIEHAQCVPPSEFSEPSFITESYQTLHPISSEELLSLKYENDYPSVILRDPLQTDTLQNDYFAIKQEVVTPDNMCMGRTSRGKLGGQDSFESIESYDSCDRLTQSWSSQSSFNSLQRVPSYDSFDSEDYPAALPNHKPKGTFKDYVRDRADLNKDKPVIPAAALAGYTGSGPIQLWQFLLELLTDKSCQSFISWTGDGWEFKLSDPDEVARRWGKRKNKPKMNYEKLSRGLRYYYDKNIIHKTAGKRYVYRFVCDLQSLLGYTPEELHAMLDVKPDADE

RUNX1 [1] = biological target: RUNX1 (UniProt Q01196); assay: RUNX1 binding intensity (PBM fluorescence), RUNX1 alone (arbitrary fluorescence units); higher = stronger binding; settings: RUNX1 concentration 2 nM; ETS1 concentration 0 nM
Procedure: (§1)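 Cooperative gcPBM on 36-bp genomic probes with neighbouring ETS1 and RUNX1 sites. Recombinant human RUNX1 (2 nM) was incubated alone or with ETS1 (25 nM) and detected with anti-RUNX1 antibody plus Alexa488 secondary. Values are medians over 4 replicate spots; the RUNX1+ETS1 data were normalised to the RUNX1-only data. The probes sit in constant array flanks that are not printed.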

RUNX1 [2] = biological target: RUNX1 (UniProt Q01196); assay: RUNX1 binding intensity (PBM fluorescence) in presence of ETS1, normalised to RUNX1-only experiment (arbitrary fluorescence units); higher = stronger binding; settings: RUNX1 concentration 2 nM; ETS1 concentration 25 nM
Procedure: as §1
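For RUNX1 binding intensity (PBM fluorescence) in presence of ETS1, normalised to RUNX1-only experiment in this document: Full-length recombinant human ETS1 or RUNX1 bound to double-stranded 36-bp genomic probes on microarrays, detected by protein-specific primary antibody and Alexa488 secondary, spot fluorescence as median of four replicate spots.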
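For RUNX1 binding intensity (PBM fluorescence), RUNX1 alone in this document: Full-length recombinant human RUNX1 bound to double-stranded 36-bp genomic probes on a high-density microarray, scored as Alexa488 fluorescence per spot via anti-RUNX1 antibody, median of four replicate spots.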

RUNX1, sequence (Q01196 whole entry): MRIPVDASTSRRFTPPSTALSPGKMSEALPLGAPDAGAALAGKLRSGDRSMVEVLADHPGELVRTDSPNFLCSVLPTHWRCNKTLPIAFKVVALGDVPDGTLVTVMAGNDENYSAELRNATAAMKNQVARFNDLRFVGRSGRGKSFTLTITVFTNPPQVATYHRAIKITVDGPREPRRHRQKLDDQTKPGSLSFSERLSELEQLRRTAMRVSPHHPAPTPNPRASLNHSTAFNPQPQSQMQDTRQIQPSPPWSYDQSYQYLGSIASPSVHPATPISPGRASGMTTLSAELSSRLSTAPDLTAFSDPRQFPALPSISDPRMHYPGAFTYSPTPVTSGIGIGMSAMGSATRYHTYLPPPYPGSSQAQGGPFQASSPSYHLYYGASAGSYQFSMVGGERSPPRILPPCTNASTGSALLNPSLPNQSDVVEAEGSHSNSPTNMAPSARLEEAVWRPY

| Sequence | ETS1 binding intensity (ETS1) | RUNX1 binding intensity (RUNX1 [1]) | RUNX1 binding intensity (RUNX1 [2]) |
| --- | --- | --- | --- |
| AGGTCGCCCTCCGGATGCGGTCCCCACACCGCCTGC | 1870 | 857 | 1490 |
| GCACAGGCCGGAAGGAAAAGGGTTGTGGGGCTCATT | 1290 | 814 | 952 |
| GACACAAGCCTCACAGGATGTGGTCAAAGAAGGTTG | 3830 | 762 | 3910 |
| TCCCCACATCCTTTAAAACGATGAGATAACCACATG | 398 | 1000 | 2960 |
| GTTAGCGTGATCGGAGGATGTGGTTTTCCTCCCTCT | 1440 | 942 | 1930 |
| GAAAAAAATGAGCTTCCTTTAACCACAACTGTATTA | 508 | 1350 | 2340 |
| TGAGCACAGTATTTCCTGTGGTTTCTATTGCATTTC | 1010 | 1090 | 3540 |
| GAAGTGTGCTCTTCCGGTACCTGCGGTTCGTTGCGC | 1770 | 808 | 2670 |
| TGCAAAAAAACAGGAAACACCCAGCCGCAAATTATA | 1740 | 863 | 1230 |
| TGGGGAACGCTGCGGATGCTGCGGTAAACCATGCGA | 643 | 1040 | 1700 |
| GTGCTAGGACACAGGAAGCGATACCACAAAGAACAT | 3200 | 818 | 1790 |
| GAAGCCCAACAGGATGCCGAGTAACCACCCACTGAA | 1040 | 822 | 924 |
| CAGAGCAGAGAGGAAGTGGTGGTGGCCACAGTCCCA | 1760 | 686 | 1220 |
| GCTGCCACTTCCCTTGCTTATTTCATGTGGTTTGGA | 552 | 1230 | 1980 |
| GTAAACTAGCTCTTCCGGTCTGTGGCCCTCACAGGA | 2840 | 824 | 1500 |
| AACTGGGCGGAAAGAACGGCTAACCGCAAGCTGCCG | 429 | 11800 | 23900 |

| Sequence | ETS1 binding intensity (ETS1) | RUNX1 binding intensity (RUNX1 [1]) | RUNX1 binding intensity (RUNX1 [2]) |
| --- | --- | --- | --- |
| CGGCATCTGACAGGATGTGGGCAGGGAGAGAGAGAC | 3780 | 1270 | 4210 |
| CTGACGCATTTCCGGCCTTTGCGGTTGATCGGTCAT | 5220 | 4410 | 18100 |
| TGGGCAGGAAGTGGTATCTGATTGTGGTTTTGATTT | 3960 | 1360 | 8180 |
| GGTGACACGGCCGGCTTCCTGCCGCAGAGCTCCTGG | 719 | 768 | 1040 |
| TCACATTTTGCCGGATGTGGGTTGAGGGCATGCTGC | 6680 | 773 | 8730 |
| TTCACTTCCACCACTTCCTGTGGGTTTTGTTCATCC | 3090 | 1530 | 5560 |
| CTTAGCACTTCAGCCGGAAACCACAGCATACATTTC | 3980 | 1460 | 2310 |
| AGGGGAGGAACCAGGAAGTTGTGGTAAACTGTAGCA | 2490 | 982 | 2360 |
| GTAGGGAAGACGGGATGTGGGTTTTCAGCCGTGGCC | 1220 | 730 | 2520 |
| CACTTCCTCCTCGGGGGCCTCAGAAAACCACAGGGC | 413 | 1110 | 2790 |
| GCTGTGCCGGCAGGATGTGGTCTTTGGTTTCTGTTT | 5560 | 850 | 3250 |
| GGATGAACAGGAAGCTAAAGTAAATACCACAGTGAC | 1710 | 764 | 1190 |
| CAAGCCAGGAAGAGGGCCCTCACCAGAAACCGCACT | 407 | 907 | 1150 |
| GCCAACAGGAAGCTGGAAGCCAACCGCACTGTGTGC | 1190 | 899 | 1670 |
| ACCTCAAGCCCAGGATGTGGTTTGGCCACTATTGAG | 1310 | 804 | 1680 |
